Measurements reported in article PMC5540273 (PLoS ONE, 2017).

Experiments:
Details in all cases: concentration: 1 μM, replicates: in singlicate; n = 1
MAP3K4 = tested on: MAP3K4
MAP4K2 = tested on: MAP4K2
MAP4K3 = tested on: MAP4K3
MAP4K4 = tested on: MAP4K4
MAP4K5 = tested on: MAP4K5
MAPKAPK2 = tested on: MAPKAPK2
MAPKAPK5 = tested on: MAPKAPK5
MARK1 = tested on: MARK1
MARK2 = tested on: MARK2
MARK3 = tested on: MARK3
MARK4 = tested on: MARK4
MAST1 = tested on: MAST1
MEK1 = tested on: T1, MEK1
T1 construct: gene MAP2K1

MEK2 = tested on: T2, MEK2
T2 construct: gene MAP2K2

MEK3 = tested on: T3, MEK3
T3 construct: gene MAP2K3

MEK4 = tested on: T4, MEK4
T4 construct: gene MAP2K4

MEK5 = tested on: T5, MEK5
T5 construct: gene MAP2K5

MEK6 = tested on: T6, MEK6
T6 construct: gene MAP2K6

MELK = tested on: MELK
MERTK = tested on: MERTK
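Also: KINOMEscan kinase panel screen.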

SMILES	%Inh (MAP3K4) [%]	%Inh (MAP4K2) [%]	%Inh (MAP4K3) [%]	%Inh (MAP4K4) [%]	%Inh (MAP4K5) [%]	%Inh (MAPKAPK2) [%]	%Inh (MAPKAPK5) [%]	%Inh (MARK1) [%]	%Inh (MARK2) [%]	%Inh (MARK3) [%]	%Inh (MARK4) [%]	%Inh (MAST1) [%]	%Inh (MEK1) [%]	%Inh (MEK2) [%]	%Inh (MEK3) [%]	%Inh (MEK4) [%]	%Inh (MEK5) [%]	%Inh (MEK6) [%]	%Inh (MELK) [%]	%Inh (MERTK) [%]
CCC(=O)c1c(-c2ccccc2)c2cc(Cl)ccc2c(=O)n1Cc1cc(S(C)(=O)=O)n(CCC(C)(C)O)n1	14	0	0	0	18	23	20	0	15	18	0	0	11	19	23	40	0	8	16	13
Nc1nccc2scc(-c3ccc4c(c3)CCN4C(=O)Cc3ccccc3)c12 [GSK2576924]	10	6	17	24	48	6	0	0	1	1	0	0	2	7	0	5	93.2	6	16	22
CCC(=O)c1c(-c2ccccc2)c2cc(Cl)ccc2c(=O)n1Cc1ccc(C(=O)O)cc1	0	12	0	0	0	0	17	0	3	0	0	11	0	3	0	0	0	0	0	0
CCCNC(=O)Nc1ccc(Oc2ncnc3ccn(C)c23)cc1	6	7	0	0	0	7	0	6	6	0	9	0	0	0	0	10	61	14	7	13
Cc1nc(N(C)[C@H]2CN(C(=O)CC#N)CC[C@H]2C)c2cc[nH]c2n1	12	1	0	0	0	0	10	9	0	0	12	0	2	4	10	0	0	0	0	24
O=C(Nc1n[nH]c2cc(-c3ccccc3F)ccc12)C1CC1 [SB-733371]	29	16	0	43	18	0	10	0	29	0	0	52	0	14	16	0	48	0	0	0
COc1cc2nccc(Nc3cccc(Oc4ccccc4)c3)c2cc1OC.Cl [GW284543]	0	0	0	0	0	15	0	0	8	31	1	7	87	88	0	0	99.9	0	8	0
CN1C(=O)C(Nc2cc(Cl)c(O)c(Cl)c2)=C(c2ccc(Cl)cc2)C1=O [SB-404321]	0	0	0	0	0	89	0	0	10	0	0	41	0	0	29	0	25	0	0	30
COC(=O)c1c(-c2ccccc2)c2cc(C)ccc2c(=O)n1Cc1ccccc1	2	0	0	0	0	24	0	0	17	0	0	0	0	0	0	0	0	10	0	0
COc1ccc(-c2cc3c(C)nc(N)nc3n([C@H]3CC[C@H](OCCO)CC3)c2=O)cn1	4	0	30	0	0	0	0	0	1	0	0	0	0	0	5	0	0	16	19	0
COc1ccc(CNC(=O)NC2CCN(c3ccnc(Nc4ccc(F)cc4)n3)C2)cc1 (centres unmarked) [GSK1379706]	0	0	0	3	2	24	2	0	0	4	3	53	29	21	0	28	25	12	21	39
Cn1c(=O)c(F)c(Nc2ccc(I)cc2F)c2c(=O)n(OC[C@H](O)CO)cnc21	27	0	0	0	5	0	0	0	0	7	33	37	99.6	99.1	0	0	0	0	13	5
Nc1ncnc2c1ncn2-c1cccc2ccccc12 [SKF-97184]	2	0	0	0	0	0	0	23	0	52	29	53	5	24	38	8	26	22	0	0
COC(=O)c1c(-c2ccccc2)c2cc(Br)ccc2c(=O)n1Cc1ccc(S(C)(=O)=O)cc1	9	0	0	19	0	4	2	1	0	11	1	21	13	7	2	17	29	17	12	4
Cl.c1ccc(Cn2cnc3cc(Nc4ncnc5ccccc45)ccc32)cc1 [GW272142]	0	0	0	0	0	15	0	0	0	0	0	0	0	0	0	8	56	0	13	10
Cc1ccc(-c2ccc3c(ccc4sc5c(c43)NC[C@@H](C)N=C5N(C)C)n2)cn1	0	0	0	0	0	0	0	0	5	0	0	0	0	0	0	0	0	2	0	0

SMILES	%Inh (MAP3K4) [%]	%Inh (MAP4K2) [%]	%Inh (MAP4K3) [%]	%Inh (MAP4K4) [%]	%Inh (MAP4K5) [%]	%Inh (MAPKAPK2) [%]	%Inh (MAPKAPK5) [%]	%Inh (MARK1) [%]	%Inh (MARK2) [%]	%Inh (MARK3) [%]	%Inh (MARK4) [%]	%Inh (MAST1) [%]	%Inh (MEK1) [%]	%Inh (MEK2) [%]	%Inh (MEK3) [%]	%Inh (MEK4) [%]	%Inh (MEK5) [%]	%Inh (MEK6) [%]	%Inh (MELK) [%]	%Inh (MERTK) [%]
COc1cc(Nc2nccc(N3CCC(NC(=O)C(C)c4ccc(Cl)cc4)C3)n2)cc(OC)c1OC (centres unmarked) [GSK1379757]	0	0	0	8	5	14	0	0	0	0	11	0	0	0	0	5	59	0	6	0
Cc1ccc(Oc2ccc(Nc3ncnc4cc[nH]c34)cc2C)cn1	6	0	0	0	0	0	30	20	4	3	19	49	37	25	0	0	99.7	9	0	0
COc1ccc(-n2cnc3c(N)ncnc32)cc1 [SKF-97236]	0	22	0	17	19	15	0	15	0	0	19	0	0	0	11	29	56	0	0	35
Cc1nnc(-c2ccc(C)c(-c3ccc(C(=O)O)cc3)c2)o1 [GW608005]	8	0	0	10	0	1	0	4	0	0	21	0	0	0	0	14	0	0	0	25
O=C(NCCNc1ccnc(Nc2ccc(F)cc2)n1)Nc1ccc2c(c1)OCO2 [GSK1379882]	24	0	0	0	0	0	0	0	0	0	0	4	9	19	4	10	9	8	8	0
Nc1nc(-c2ccccc2F)c(-c2ccnc3ccccc23)s1 [GW560459]	1	0	0	11	0	9	0	0	0	4	0	0	0	0	0	40	50	5	0	0
COc1cc2ncn(-c3cc(OCc4ccncc4)c(C(N)=O)s3)c2cc1OC [GSK336313]	0	0	0	0	3	5	0	0	0	0	0	0	3	4	0	8	88	44	0	0
CCS(=O)c1ccc(-c2coc3ccc(-c4nnc(C)o4)cc23)cc1 (centres unmarked)	0	0	0	5	4	0	7	4	8	17	0	53	0	8	6	23	22	0	0	0
COc1cccc(C2=C(Nc3cccc(C(=O)O)c3)C(=O)NC2=O)c1 [SB-390770]	20	0	11	12	15	6	0	15	0	0	23	35	0	10	0	16	4	0	21	3
COc1cccc(-n2cnc3c(N)ncnc32)c1 [SKF-97416]	31	33	0	0	0	0	1	0	13	37	0	59	12	12	43	36	80	18	0	0
Nc1n[nH]c2ncc(-c3ccccc3)cc12 [SB-517081]	3	0	0	0	0	19	0	0	0	0	0	0	0	1	0	0	85	4	0	0
COc1cc2ncn(-c3cc(OCc4ccncc4Br)c(C(N)=O)s3)c2cc1OC [GW854278]	17	11	0	0	20	0	0	8	37	0	39	3	0	13	0	16	98.8	0	17	11
O=c1cc(N2CCOCC2)nc2n(Cc3ccc(F)c(Cl)c3)ccn12 [GSK2297099]	25	0	0	0	0	2	0	0	0	0	0	0	0	0	0	5	1	14	0	0
COc1ccc(Nc2nccc(N3CCC(NS(=O)(=O)c4ccc(NC(C)=O)cc4)C3)n2)cc1 (centres unmarked) [GSK1379729]	13	2	11	21	15	49	1	0	0	0	0	0	0	10	12	5	36	0	17	25
CN1C(=O)C(Nc2ccccc2)=C(c2ccccc2)C1=O [SB-300079]	0	0	0	0	0	0	0	10	0	23	12	100	19	34	25	18	41	0	0	0
